TDP43 rescue – inhibitors of TDP-43 toxicity in yeast | TDP-43 expressing yeast growth rescue, BacTiter-Glo, 24 h | AID 652104 | 410,000 compounds, 1.8% hits | Potency, µM (highest dose often 46.1 µM), without a hit: at the top dose growth rescue (activation), hits mostly activators; further: % of control where 0% means no effect; nearly all actives have a fitted effect of over 50% in size
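In this qHTS, compounds that restore growth of yeast expressing TDP-43 appear as activators. Cells (OD600=0.02, galactose medium, raffinose-pregrown) are incubated with compound 24 hr at 30 deg C and growth is quantified by BacTiter-Glo.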
FUS yeast rescue – rescues growth of FUS-expressing yeast; 390,000 compounds, 0.24% hits; Potency, µM (titrated, usually from 76.6 µM), hits mostly activators; S. cerevisiae FUS-expressing, growth rescue, OD600, 24 h;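 further: plate controls were DMSO vehicle for no effect and reference control for full effect; nearly all actives have a fitted effect of over 55% in size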
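S. cerevisiae expressing FUS from galactose induction served as the toxicity model. Growth after 24hr at 30C, read as absorbance at 600 nm, indicates suppression of toxicity; compounds dosed at several concentrations.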
Abeta rescue – A-beta toxicity reversal in yeast | yeast expressing A-beta42, growth rescue, OD600, 48 h; response scale: 0% DMSO, 100% iron-clioquinol control | Potency, µM (doses to about 46.1 µM), most hits filed as activators | 410,000 compounds, 0.063% hits; further: nearly all actives have a fitted effect of over 55% in size
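Yeast A-beta toxicity model in growth medium with pinned compounds, 48 h at 30 C; growth read as absorbance at 600 nm. Normalized to FeCl3/clioquinol equimolar mix (positive) and DMSO (negative).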
aSyn rescue – alpha-synuclein toxicity inhibition in yeast. Potency, µM (doses to about 46.1 µM), without a hit: at the highest dose growth rescue (activation), most hits filed as activators. 370,000 compounds, 0.14% hits. AID 652106. Yeast expressing alpha-synuclein, growth rescue, BacTiter-Glo, 24 h; further: % of control where 0% means no effect; nearly all actives have a fitted effect of over 65% in size
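Readout is rescue of growth in alpha-synuclein-expressing yeast, so inhibitors of toxicity appear as activators. Growth after 24 hr at 30 deg C in galactose medium is quantified by luminescence.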
Numbers without * were called inactive; i = inactive; ? = inconclusive; / = no result shown; [ ] = remark or other dose. In the library only some 2.1% were active in any assay of this set; here they are far more common. The call rests on the fitted dose curve; in most records, active means well fitted curve in the direction sought with a large enough effect; inconclusive means small, poorly fitted or top-dose-only effect, or another doubt; inactive means no such curve, though single readings can be large; an effect the other way counts as inactive or inconclusive. Potency means the concentration at half of the fitted maximal effect.

SMILES | TDP43 rescue | FUS yeast rescue | Abeta rescue | aSyn rescue
O=C(CCC(=O)OCc1ccc(Br)cc1)Nc1ccccc1 | 7.1µM* | i | i | 4%
Cc1ccc(S(=O)(=O)c2nnn3c2nc(N2CCC(C(N)=O)CC2)c2cc(Cl)ccc23)cc1C | 10% | 25µM* | i | /
CCOc1ccc(N2C(=O)CC(Sc3n[nH]c(-c4ccccc4)n3)C2=O)cc1 (stereo not given) | 3.5µM* | i | i | -54%
CC(C)C(=O)N1CC[C@H]2[C@H](CCCN2Cc2ccc(F)cc2)C1 | / | i | / | /
COc1ccc2c(C)cc(=S)[nH]c2c1 | 13µM* | i | i | 2%
Cn1c(Cc2ccccc2)nnc1SCc1cc(=O)n2ccsc2n1 | 20%[9.22 µM] | i | i | -3%
Cc1c(C(=O)NCCSCc2c(F)cccc2Cl)cnn1-c1ccc(Cl)cc1 | 20µM* | i | i | -1%
O=C1CCC2(CCC(c3ccccc3)CC2)N1CCO (stereo not given) | / | i | / | /
O=C(CSc1ccccc1)NCc1ccccc1 | 0% | i | i | 0%
O=C(c1ccc(NC(=S)Nc2ccc(Cl)c(Cl)c2)cc1)N1CCCC1 | 18µM* | i | i | -63%
NNc1nnc(-c2ccccc2)c(-c2ccccc2)n1 | -16% | 35µM* | i | 3%
CC1CCCC(NC(=O)COc2ncnc3ccccc23)C1C (stereo not given) | -33% | / | i | 10%
COC(=O)[C@@]12C[C@@H](CC(=O)NCCC(C)C)C(=O)N(Cc3cccc4ccccc34)C1=CCC(C)(C)C2 | -1% | 14µM* | i | 2%
O=C(CN1N=C(C(F)(F)F)CC1(O)c1ccc([N+](=O)[O-])cc1)c1ccccc1 (stereo not given) | 16µM* | i | i | 16%
O=C(NC(=S)NNC(=O)c1ccco1)c1ccccc1 | ? | i | ? | 13µM*
Cc1ccc(CC(=O)NO)cc1 | / | / | / | -10%
O=C(/C=C/c1ccc(F)cc1)c1ccccc1Br | 16µM* | / | i | ?
CCOC(=O)c1ccc(NC(=S)N(CCN(C)C)C(C)c2ccncc2)cc1 (stereo not given) | 23% | i | i | 28µM*
Cc1nc2nc(-c3ccc(Cl)cc3Cl)nn2c(C)c1CCC(=O)Nc1ccc(F)cc1 | 12% | i | i | 3%
O=C(COc1ccccc1)NCC1COc2ccccc2O1 (stereo not given) | 9% | i | i | 8%
COc1ccccc1OCC(=O)Nc1ccc(N2CCCCC2)cc1 | 16% | i | i | 1%
O=C(NNc1nc2cc3c(cc2s1)OCCO3)c1ccc(F)cc1 | 10µM* | i | ? | 0%
O=C(Nc1nc2ccc(S(=O)(=O)N3CCCCC3)cc2s1)c1ccncc1 | 9% | 35µM* | i | -12%
CSc1nn(Cc2ccc(F)cc2)c(N)c1S(=O)(=O)c1ccc(Cl)cc1 | 6% | i | i | /
COc1ccc(-c2nc3n(n2)C(c2ccccc2OC)C(C(=O)Nc2cccnc2)=C(C)N3)cc1 (stereo not given) | ? | i | i | /
SMILES | TDP43 rescue | FUS yeast rescue | Abeta rescue | aSyn rescue
CCC(C)NC(=O)c1c(N)n(/N=C/c2cccnc2)c2nc3ccccc3nc12 (stereo not given) | 14µM* | i | i | 4%
Cc1cc(O)c(NC(=O)c2cc([N+](=O)[O-])ccc2Cl)cc1C | 14µM* | i | i | -3%
Cc1ccc(Nc2nc(N)c([N+](=O)[O-])c(N3CCOCC3)n2)cc1C | 18µM* | i | ? | 9%
CCCCOC(=O)Nc1cccc(C(C)=O)c1 | 11µM* | i | i | 0%
Fc1cccc(Cl)c1CSc1nnc(CNc2ccccc2)o1 | 18µM* | i | i | ?
Cc1ccc(C)c(N2CCN(C(=O)c3ccc4[nH]c(C)c(C)c4c3)CC2)c1 | -14% | i | i | /
O=C(c1ccc(-c2cccc([N+](=O)[O-])c2)o1)N1CCN(c2ccc([N+](=O)[O-])cc2)CC1 | -8% | i | i | 1%
Cc1ccccc1-c1cccc2c3c([nH]c12)[C@@H]1C[C@H]2[C@@H](CN1CC3)[C@H](C)ON2C | / | i | / | /
O=C(C1CCN(S(=O)(=O)c2cccc3cccnc23)CC1)N1CCN(c2ccc(Cl)cc2)CC1 | 18% | 28µM* | i | 0%
Cc1ccnc(NC(=O)Cc2ccc([N+](=O)[O-])cc2)c1 | -10% | i | i | 3%
CCCCNC(=O)c1nn(C)c2c1CSc1ccccc1-2 | 35µM* | i | i | /
